In the library only some 10% were active in any assay of this set; here they are far more common.
G9a block: inhibitors of human histone lysine methyltransferase G9a | G9a H3K9 monomethylation, AlphaScreen, 2 h | Q96KQ7 | actives 8.8% (n = 350,000) | Potency, µM (titrated, usually from 102 µM), usual class: inhibitors; further: nearly all actives have a fitted effect of over 75% in size
Target sequence (Q96KQ7 913-1193 limits assumed): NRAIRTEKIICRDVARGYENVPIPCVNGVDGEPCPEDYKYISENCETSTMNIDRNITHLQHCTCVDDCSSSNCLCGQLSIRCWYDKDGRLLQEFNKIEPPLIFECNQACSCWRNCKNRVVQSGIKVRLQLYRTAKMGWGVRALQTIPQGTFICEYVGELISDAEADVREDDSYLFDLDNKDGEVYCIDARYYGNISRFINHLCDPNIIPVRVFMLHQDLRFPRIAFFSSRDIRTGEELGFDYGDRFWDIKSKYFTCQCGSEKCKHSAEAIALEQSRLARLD
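Readings reflect AlphaScreen signal from monomethyl-H3K9 antibody detection. HMT at 20 nM; substrate b-H3K9 500 nM; cofactor SAM 20 uM; 2 h RT reaction; compounds tested as titrations in qHTS with 15 min preincubation.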
BAZ2B block: BAZ2B (human) inhibition; Q9UIF8; AlphaScreen BAZ2B-H3K14Ac peptide displacement; Potency, µM (series often up to 114 µM), actives largely listed as inhibitors; actives 4.4% (n = 360,000); further: nearly all actives have a fitted effect of over 60% in size
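AlphaScreen displacement of biotin-H3(5-23)K14Ac peptide (50 nM final) from BAZ2B (50 nM final) in PBS pH 7.4, 0.01% Tween-20; complex preformed 30 min RT, then compounds (top 110 uM) 30 min RT, beads 20 min dark.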
HP1b binding inh: inhibitors of HP1-beta chromodomain binding to methylated histone tails | P83916 | AlphaScreen HP1-beta / biotin-H3K9me3 peptide binding | Potency, µM (series often up to 114 µM), most hits filed as inhibitors | actives 0.56% (n = 390,000) | AID 540317; further: nearly all actives have a fitted effect of over 70% in size
Target sequence (P83916 whole entry, looked up): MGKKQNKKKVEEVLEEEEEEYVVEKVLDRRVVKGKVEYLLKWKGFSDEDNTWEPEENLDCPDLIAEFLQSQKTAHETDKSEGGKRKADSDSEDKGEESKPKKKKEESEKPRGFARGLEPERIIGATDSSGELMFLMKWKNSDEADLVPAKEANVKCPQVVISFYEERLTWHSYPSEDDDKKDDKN
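AlphaScreen: HP1-beta (50 nM) preformed 30 min with biotin-H3(1-18)K9me3 peptide (50 nM) in PBS pH 7.4, 0.01% Tween-20. Compound added for 30 min at RT, then streptavidin donor/nickel chelate acceptor beads (10 ug/mL) for 30 min.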
JMJD2A Tudor inh: blocks the human JMJD2A Tudor domain. O75164. AlphaScreen JMJD2A-Tudor / H3K4me3 peptide binding. Potency, µM (highest dose often 114 µM), usual class: inhibitors. actives 4.4% (n = 390,000). AID 504339; further: nearly all actives have a fitted effect of over 50% in size
Six1-Eya2 blk: Six1/Eya2 interaction inhibition. activity change, % (test concentration not listed). Q15475+O00167. actives 0.56% (n = 360,000). AlphaScreen GST-Six1/His-Eya2 binding, biochemical; active compounds read low; in the data active means activity change below about -65%; inconclusive means mostly about -30% to -63%
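Six1/Eya2 binding was read as AlphaScreen signal after compounds were pinned into GST-Six1 plus His-tagged Eya2 (5X stock 250/500 nM) in pH 8.0 Tris/NaCl/TCEP buffer, beads added, then incubated 1 h, 37 C, dark.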
CtBP-E1A inh: CtBP/E1A binding inhibition | actives 0.49% (n = 340,000) | AlphaScreen GST-E1A/His-CtBP binding, 1536-well; active compounds read low | activity change, % (no concentration beside the values); in the data active means activity change below about -65%; inconclusive means mostly about -30% to -63%
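AlphaScreen with 125 nM GST-E1A and 125 nM His-CtBP (5X stocks) in Tris pH 8.0, 300 mM NaCl, BSA, Tween 20, TCEP. Compounds preincubated 2 h at 37 deg C, then glutathione donor/nickel acceptor beads added for 1 h at 37 deg C in dark.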
Hits are given with their value; 0 = inactive; ? = inconclusive; - = not tested or not shown; ! = not active in a repeat; [ ] = remark or other dose. Unless noted, the call rests on the fitted dose curve; in most records, active means well fitted inhibition curve with a large enough effect; inconclusive means small, poorly fitted or top-dose-only effect; inactive means no such curve, though single readings can be large or run the other way.

SMILES	G9a block	BAZ2B block	HP1b binding inh	JMJD2A Tudor inh	Six1-Eya2 blk	CtBP-E1A inh
CCN(Cc1ccccc1)C(=O)Cn1c(=O)n(-c2ccccc2)c(=O)c2c1c1cc(C)ccc1n2C	0	?	0	0	-	-
COc1ccc(CNCCC(c2ccc(OC)cc2)c2ccccc2OC)cc1 (stereo not drawn)	0	0	0	0	0	0
CCCn1c(NCc2ccc(N(C)C)cc2)nc2ccccc21	50µM	?	0	?	0	0
Cc1cc(C)cc(-n2c(C)cc(C(=O)C(=O)Nc3nnc(C)s3)c2C)c1	0	0	0	0	-	-
COc1ccc(OCC(=O)NCCS(=O)(=O)N2CCN(c3cccc(Cl)c3)CC2)cc1	0	0	0	0	-	-
Cc1oc(/N=C/c2ccc(O)cc2O)c(C#N)c1C	44.7µM	0	0	0	0	0
CCc1ccccc1NC(=O)c1ccc2c(O)c(S(=O)(=O)c3ccccc3)c(=O)[nH]c2c1	16µM	?	0	79µM	-	-
Cc1cc2c(s1)c1cnn(Cc3ccccc3Cl)c(=O)c1n2C	-	-	-	0	-	-
Cn1nnnc1SCCNCc1ccc(OCc2ccccc2Cl)cc1	0	0	0	0	-	-
CCN1CCC[C@H]1CNC(=O)c1c(O)c(Cl)cc(Cl)c1OC	8.91µM!	0	0	?	0	0
Fc1ccc(OCCCCCn2ccnc2)cc1	0	0	0	0	0	0
CCCN(CCC)C(=O)CSc1nnc2cc(C)c3ccccc3n12	?	0	0	?	-	-
COc1cc(NC(=O)c2nc3cc(C)c(C)cc3n(C)c2=O)cc(OC)c1OC	0	0	0	0	-	-
CC(=O)c1ccc(NC(=O)/C(=C\c2ccco2)NC(=O)c2ccco2)cc1	50.1µM	0	0	0	0	0
CCOC(=O)c1c(-c2ccc(C)cc2)csc1NC(=O)CCN1CC(C)OC(C)C1 (stereo not drawn)	?	22µM	35µM	8.9µM	0	0
Cc1cccc(Cl)c1OCCCn1ccnc1	10µM	28µM	28µM	7.9µM	0	-
CC(C)(C)C(=O)NCCc1csc2nc(-c3ccc(F)cc3)nn12	0	0	0	0	-	-
O=C(CSc1n[nH]c(-c2ccccn2)n1)Nc1ccccc1	-	?	0	4µM	-95	-101
Cc1ccc(S(=O)(=O)N2CCCC2)cc1[N+](=O)[O-]	0	0	0	0	0	0
Cc1ccc(C)c(CN2C(=O)CSc3ccc(C(=O)NCCc4ccc(Cl)cc4)cc32)c1	0	0	0	?	-	-
Cc1ccc(CSc2nc(=O)c3c(n2C)NC(=O)CC3c2ccc(OC(C)C)cc2)cc1 (stereo not drawn)	0	0	0	0	-	-
O=c1[nH][nH]cc1C=Nc1cc(Cl)ccc1O	?	14µM	0	79µM	0	-
O=C(Nc1cc(C(=O)Nc2ccc(S(=O)(=O)O)cc2S(=O)(=O)O)cc(C(=O)Nc2ccc(S(=O)(=O)O)cc2S(=O)(=O)O)c1)Nc1cc(C(=O)Nc2ccc(S(=O)(=O)O)cc2S(=O)(=O)O)cc(C(=O)Nc2ccc(S(=O)(=O)O)cc2S(=O)(=O)O)c1	0.071µM	-	-	-	-	-
CCc1cccc(NC(=O)Cn2c3[n+](c4ccc(C(F)(F)F)cc42)CCCCC3)c1	5.6µM	0	0	0	0	0
CCCCC1(C)OC(=O)C(=Cc2ccc(-c3ccc(Cl)c(C(=O)O)c3)o2)C(=O)O1 (stereo not drawn)	-	0	0	0	0	0
SMILES	G9a block	BAZ2B block	HP1b binding inh	JMJD2A Tudor inh	Six1-Eya2 blk	CtBP-E1A inh
COc1ccc(CNC(=O)CN(C)Cc2ccc(C(C)(C)C)cc2)cc1	39.8µM	22.4µM	?	2.82µM	0	0
COc1ccc(Cl)cc1NC(=O)Cc1ccc(NC(=O)N2CCCCc3ccccc32)cc1	0	0	0	0	-	-
S=C1SCN(Cc2cccnc2)CN1Cc1ccccc1	0	0	0	0	0	0
Cc1ccc(N=C2NC(=O)/C(=C\c3ccco3)S2)cc1	?	40µM	0	?	0	0
COc1ccccc1-c1nnc2n1N=C(c1ccc(O)c(O)c1)CS2	?	50.1µM	0	?	0	0
CCc1ccc(Nc2n[n+](-c3ccccc3)c(-c3ccc(OC)c(Br)c3)s2)cc1	35µM	?	0	0	0	-
COC(=O)CCN1CCN(S(=O)(=O)c2ccc3c(c2)OCCO3)CC1	0[2.33 µM]	0	0	0	0	-
O=C(NCc1ccco1)C1CCN(C(=O)N2CCOc3ccc(Cl)cc32)CC1	0	0	0	0	-	-
CC1CCN(S(=O)(=O)c2ccc(NC(=O)CN3CCCC3)cc2)CC1	10µM	71µM	0	4µM	0	0
O=C(CNC(=O)c1ccncc1)Nc1ccc(F)c(F)c1	0	0	0	0	0	0
COc1ccc(N=Nc2c(C)[nH][nH]c2=O)cc1	?	56µM	0	0	0	0
CCOc1ccc(CCNC(=O)c2ccc3[nH]c(C)c(C)c3c2)cc1	0	?	0	?	-	-
COc1ccccc1NC(=O)C(OC(=O)CNC(=O)c1ccccc1)c1ccccc1 (stereo not drawn)	-	-	-	0	-	-
COc1cccc(/C=C2\SC(=S)N(c3cccnc3)C2=O)c1OC	?	0	0	0	0	0
Cc1[nH]c2ccccc2c1-c1csc(NC(=O)CSCC(=O)O)n1	?	0	0	0	0	-
Cc1cccc(OCC(=O)OCC(=O)Nc2sccc2C(N)=O)c1	-	-	0	0	0	0
CCOC(=O)[C@H](CCc1ccccc1)N[C@@H](C)C(=O)N1C(=O)N(C)C[C@H]1C(=O)O	0[12.7 µM]	-	-	-	-	-
CCOC(=O)N1CCN(c2cc(NCCC(=O)O)c3c4c(onc24)-c2ccccc2C3=O)CC1	?	28.2µM	0	56.2µM	-69.3	-69.9
O=C1CSC(c2ccc(Cl)cc2)N1C1CCCCC1 (stereo not drawn)	0	0	0	0	0	0
Cc1cn[nH]c1	18.9µM	0	0	?	0	0
C=Cc1ccc(Cn2ccn(-c3ccc(F)c(F)c3)c(=O)c2=O)cc1	?	0	0	0	-	-
Fc1ccc(Cl)cc1/C=N/n1cnnc1SCc1ccccc1	0	0	0	0	0	0
